Shown are actives, neighbours in structure and some others; about 1.6% of the full set was active somewhere.
Peg3 imprint = qHTS Assay for Compounds that Induce Erasure of Genomic Imprints | mouse ES Peg3-LacZ reporter, beta-gal luminescence, 40 h | Potency, µM (titrated, usually from 60.7 µM), inactives show at the highest dose activity change, positive = activation, most hits filed as activators | 0.02% of 110,000 active
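Each well holds 300 Peg3LacZ-Neo (maternal) female ES cells incubated 40 h at 37C, 5% CO2. LacZ is measured by BetaGlo luminescence, with AC50 and maximum efficacy derived from dose-response curves.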
p53ts 39C tox = qHTS Screen for Compounds that Selectively Target Cancer Cells with p53 Mutations: Cytotoxicity of p53ts Cells at the Nonpermissive Temperature | H1299-p53A138V viability at 39C, ATP luminescence, 24 h | Potency, µM (doses to about 46.1 µM), without a hit: at the top dose activity change, negative = cell killing, hits mostly cytotoxic | 1.5% of 130,000 active | AID 902, 2007; note: % is set by controls: 0 for no effect and ±100 for the full control effect; nearly all actives have a fitted effect of over 55% in size
IkB sig inh = IkB Signaling | Potency, µM (highest dose often 57.1 µM), without a hit: at the highest dose IkBa stabilization activation | 0.04% of 110,000 active | ABC-DLBCL IkBa-CBG/CBR dual luciferase ratio, 4 h; response scale: scaled: untreated 0%, proteasome inhibitor 100% | AID 445, 2006; active = well fitted curve in the direction sought with a large enough effect in the signal ratio, not every such curve was filed as active; inconclusive = small, poorly fitted or top-dose-only effect, or a change in a side signal; the % refers to the signal ratio;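 note: the direction sought is a rising ratio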
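In this assay, an IκBα–CBG68 fusion accumulates when IKK-driven degradation is blocked; native CBR normalizes for cell number. OCI-Ly3 cells were treated 4 h with compound and doxycycline, then green and red light read after Chroma-Glo addition.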
p53ts 32C tox = qHTS Screen for Compounds that Selectively Target Cancer Cells with p53 Mutations: Cytotoxicity of p53ts Cells at the Permissive Temperature. 0.93% of 130,000 active. Potency, µM (doses to about 46.1 µM), for inactives: top-dose activity change, negative = cytotoxicity, hits mostly cytotoxic. H1299-p53A138V at 32C, ATP luminescence viability, 24 h;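 note: 0% = DMSO and -100% = full killing by reference compound; nearly all actives have a fitted effect of over 55% in size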
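ATP-content luminescence (ATPlite) read-out after 24 h compound exposure at 32C in H1299-p53A138V cells (600/well). Tested up to 46 uM. Normalized to DMSO (0%) and 100 uM tamoxifen (100% killing); Hill-fit AC50.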
Numbers without * were called inactive; ? = inconclusive; / = not tested or not shown; [ ] = another dose, or the depositor's remark. Unless noted, calls come from the whole dose curve; as a rule, active = well fitted curve in the direction sought with a large enough effect; inconclusive = small, poorly fitted or top-dose-only effect, or another doubt; inactive = no such curve, though single readings can be large; an effect the other way counts as inactive or inconclusive. Potency is the fitted concentration of half-maximal effect.

SMILES | Peg3 imprint | p53ts 39C tox | IkB sig inh | p53ts 32C tox
O=C(Nc1ccc(NC(=O)C2CC2)nc1)c1ccccn1 | -88.0% | 6.31µM* | ? | 12.6µM*
O=C(Nc1cc(Cl)cc(Cl)c1)c1ccc(F)c(S(=O)(=O)NC2CCCC2)c1 | -15.5%[10.9 µM] | 12.6µM* | -2.7% | ?
Cc1ccc(C(CC(=O)NCC2(c3ccccc3)CCCC2)c2ccccc2)c(O)c1 (stereo not drawn) | -4.6%[10.9 µM] | 15.8µM* | ? | -27.4%
Cc1cnc(NC(=O)CSc2nnc(-c3ccccc3)o2)s1 | -59.3% | 10µM* | ? | ?
CCC(C)NC(=O)CSc1nc2n[nH]c(C)c2c(=N)n1-c1cc(Cl)ccc1C (stereo not drawn) | -12.4%[10.9 µM] | 12.6µM* | ? | ?
COc1ccc(NC(=O)CCS(=O)(=O)c2nc(-c3ccc4c(c3)OCO4)cc(C(F)(F)F)n2)cc1OC | -1.8%[10.9 µM] | 32.6% | ? | ?
Cc1ccc2nc(-c3ccc(N)cc3)sc2c1S(=O)(=O)O | -89.5% | 15.8µM* | 1.9% | -8.4%[1.84 µM]
COc1ccc(-n2ncc3c(NC(C)C)ncnc32)cc1 | / | 12.6µM* | / | 12.6µM*
COc1cc(Cl)c(C)cc1NC(=O)CSc1cc(-c2ccccc2)nc(C)n1 | -6.9%[10.9 µM] | -26.0% | 0.2% | -7.0%
CCc1ccc(NC(=O)CSc2nc3n[nH]c(C)c3c(=N)n2-c2ccc(C)cc2)cc1 | -15.3%[10.9 µM] | 20µM* | -1.7% | ?
COc1ccccc1-c1nnc(NC(=O)c2ccc(S(=O)(=O)N(C)Cc3ccccc3)cc2)o1 | -25.4% | 12.6µM* | 4.2% | -2.4%
Cc1ccc(CNC(=O)Cn2ncc3c(C)n(Cc4ccc(Cl)cc4)c(C)c3c2=O)cc1 | -8.9%[10.9 µM] | 15.8µM* | ? | -14.6%
Cc1cc(C)c2ccc(C)[n+]([O-])c2c1O | 14.9% | 9.9% | -1.4% | 4.4%
CCCCN(C)CC(O)Cn1cc(/C=C/C(=O)c2ccc(OCC)cc2)c2ccccc21 (stereo not drawn) | -2.2%[10.9 µM] | 5.01µM* | ? | 15.8µM*
Cc1cnc(NC(=O)CSc2nnc(COc3c(C)cccc3C)o2)s1 | 7.9% | 4.2% | 4.7% | -8.2%
O=C(Cn1c(=O)n(-c2ccccc2)c(=O)c2c3c(sc21)CCCC3)Nc1ccccc1 | 5.9%[10.9 µM] | 12.6µM* | 5.4% | ?
Cc1ccc(C(=O)Cn2c3c(sc2=N)CCCC3)cc1 | -76.0% | 1.58µM* | -0.3% | 2µM*
CCc1nnc(NC(=O)c2ccc(OC)cc2OC)s1 | -45.3% | ? | ? | 15.8µM*
Cc1cccc(Nc2nc(-c3cccs3)cs2)n1 | / | -19.6% | / | ?
Cc1ccc(C)c(C(=N)c2ccccc2Cc2ccccc2)c1 | -9.4%[10.9 µM] | -8.7%[9.22 µM] | -0.1%[11.4 µM] | 2.5%[9.22 µM]
CCOc1ccc(-c2nc(SCC(=O)Nc3ccc4c(c3)OCCO4)c(-c3ccc(F)cc3)[nH]2)cc1 | -11.8%[10.9 µM] | 15.8µM* | ? | -29.4%
COc1ccccc1-c1nc(-c2ccccn2)no1 | -93.6% | 5.01µM* | ? | 3.98µM*
CN(C)c1ccc(-c2nc(Nc3ccncc3)c3ccccc3n2)cc1 | / | 7.94µM* | -6.7%[11.4 µM] | 10µM*
CCCc1nnc(NC(=O)c2nc(S(=O)(=O)Cc3ccc(C)cc3)ncc2Cl)s1 | -12.9%[10.9 µM] | ? | -1.5% | ?
O=C(CC1N=C2c3ccccc3N=C(SCC(=O)Nc3ccccc3F)N2C1=O)NCc1ccc2c(c1)OCO2 (stereo not drawn) | 3.7%[10.9 µM] | -17.6% | ? | 14.3%
SMILES | Peg3 imprint | p53ts 39C tox | IkB sig inh | p53ts 32C tox
Cc1cc(C)cc(-n2ccn(Cc3ccccc3C)c(=O)c2=O)c1 | -9.8%[10.9 µM] | -19.1% | -3.7% | -4.3%
Cc1cccc(NC(=O)C2CCCN(S(=O)(=O)c3ccc(Br)s3)C2)c1 (stereo not drawn) | 21.6%[10.9 µM] | -9.0% | ? | 7.5%
COc1ccccc1N(CC(=O)Nc1ccccc1F)S(C)(=O)=O | 11.2%[10.9 µM] | 20.5% | ? | 9.3%
CN[C@]1(C)[C@@H]2CC[C@@H](C2)C1(C)C | / | 10.7% | 0.9% | -13.9%
Cc1ccc(NC(=O)c2c(C)oc3ncnc(N4CCCCC4)c23)c(C)c1 | -5.9%[10.9 µM] | 0.0% | ? | -7.6%
O=Nc1c(-c2c(O)[nH]c3ccccc23)[nH]c2ccccc12 | -24.2% | 25.1µM* | ? | 25.1µM*
CC(C)c1ccc(NC(=O)CSC2=Nc3ccccc3C3=NC(CCC(=O)NCc4cccs4)C(=O)N23)cc1 (stereo not drawn) | -11.5%[10.9 µM] | -20.8% | 1.7% | 13.1%
Cc1ccc(C(=O)Nc2nc3ccc(S(C)(=O)=O)cc3s2)o1 | / | 12.6µM* | / | 11.2µM*
COc1ccc(/C=C/C(=O)Nc2ccc3nc4c(c(Nc5ccc(OC)c(OC)c5)c3c2)CCCC4)cc1 | -34.8%[10.9 µM] | 10µM* | ? | 11.2µM*
Cc1ccc(CNC(=O)c2cc3c(s2)-c2c(C)cccc2OC3)cc1 | 22.1%[10.9 µM] | ? | ? | -7.5%
Cc1cccc(C(=O)Nc2cc(-c3ccccc3F)nn2-c2ccccc2)c1 | 4.2%[10.9 µM] | -5.1% | ? | -2.0%
Cc1nnc2ccc(N3CCN(C(=O)c4ccccc4)CC3)nn12 | -11.2% | 3.8% | 2.7% | -0.4%
O=C1C=CC2=C3c4cc(O)c(O)cc4C[C@@]3(O)COC2=C1O | / | / | 1.6%[11.4 µM] | /
Cc1noc(/C=C/c2ccco2)c1S(=O)(=O)N1CCC(C(=O)Nc2ccc(F)c(Cl)c2)CC1 | -11.0%[10.9 µM] | 5.2% | 1.7% | -3.3%
COc1ccc(NC(=O)CSC2=Nc3ccccc3N=C(c3ccc(F)cc3)C2)cc1OC | -3.7%[10.9 µM] | -12.6% | 3.9% | 1.2%
Cc1sc2nc3ccc(N4CCCC4)nn3c(=O)c2c1C | -14.5% | ? | -0.9% | -29.0%
Cc1c(C(=O)N(Cc2ccccc2F)C2CCS(=O)(=O)C2)oc2ccccc12 (stereo not drawn) | -9.2%[10.9 µM] | 7.6% | ? | 2.6%
CCCOc1ccc(N2C(=O)CC(SCCN)C2=O)cc1 (stereo not drawn) | -78.5% | 10µM* | -0.2% | 12.6µM*
Cc1ccc(C[C@H](Cc2nc3ccccc3[nH]2)c2nc3ccccc3[nH]2)cc1 | / | / | 2.1%[11.4 µM] | /
CCCCC(=O)OCc1cc(=O)n2nc(C3CCCCC3)sc2n1 | -7.9%[10.9 µM] | -14.5% | 0.8% | -1.4%
Cc1cccc(NC(=O)CSc2ncc(-c3ccc(Br)cc3)[nH]2)c1 | 27.0%[10.9 µM] | 12.6µM* | ? | ?
Nc1nc(N)nc(CCCCc2nc(N)nc(N)n2)n1 | / | / | 0.2%[11.4 µM] | /
O=C(c1cc(-c2ccc(Cl)cc2Cl)on1)N1CCOCC1 | -62.7% | 10µM* | 3.0% | 3.16µM*
CC(=O)NC1=C(NC2CCS(=O)(=O)C2)C(=O)c2ccccc2C1=O (stereo not drawn) | / | ? | / | 15.8µM*
CC1CCCCN1C(=O)CSc1nc2ccccc2nc1Cc1ccc(Cl)cc1 (stereo not drawn) | 13.8%[10.9 µM] | 13.4% | ? | 9.8%
Cc1cccc(-n2c3c(cc(-c4nc(-c5ccc(Cl)cc5)cs4)c2=O)C(=O)CC(C)(C)C3)c1 | 3.9%[10.9 µM] | 4.4% | -1.1% | 7.3%
CCN1CCN(c2cc(C)c3cc(NC(=O)/C=C/c4ccc(C)cc4)ccc3n2)CC1 | -6.1%[10.9 µM] | 3.16µM* | ? | ?
CCN1CCN(c2cc(C)c3cc(NC(=O)Cc4ccc(OC)c(OC)c4)ccc3n2)CC1 | -17.4% | -9.4% | 0.0% | -6.8%
O=C(CN1C(=O)c2ccccc2C1=O)N1CCN(c2ccccn2)CC1 | 6.1% | 2.5% | 2.1% | 6.2%

Assay outcomes: PubChem, National Center for Advancing Translational Sciences (NCATS)
